In all, about 5,500 compounds went through this assay and about 2,000 (36%) were called active. Inconclusive results (about 18%) are left out. Cut-off read from the data, not from the text of the source: active = normalized growth mostly below about 0.91 (no sharp cut-off); inconclusive = no clear call, values can overlap the other calls; inactive = mostly above about 0.92. This is one part of the list.
Assay: chemical genetic growth profiling, strain panel (AID 1159580);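 note: tested at 20 µM; growth read once vehicle control cultures reached saturation at 30 °C; 1 = growth at the plate median or of vehicle wells; lower values mean less growth of the strain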
Settings: growth OD
[1] = S. cerevisiae deletion strains, locus YAL040C, strain CLN3, hits give low values
[2] = S. cerevisiae deletion strains, locus YDR363W, strain ESC2, hits give low values
[3] = S. cerevisiae deletion strains, locus YER002W, strain NOP16, hits give low values
[4] = S. cerevisiae deletion strains, locus YGR078C, strain PAC10, hits give low values
[5] = S. cerevisiae deletion strains, locus YJR075W, strain HOC1, hits give low values
[6] = S. cerevisiae deletion strains, locus YNL153C, strain GIM3, hits give low values
[7] = S. cerevisiae deletion strains, locus YNL175C, strain NOP13, hits give low values
[8] = S. cerevisiae deletion strains, locus YNL197C, strain WHI3, hits give low values
[9] = S. cerevisiae deletion strains, locus YNL224C, strain SQS1, hits give low values
[10] = S. cerevisiae deletion strains, locus YOR083W, strain WHI5 (second series), hits give low values
[11] = S. cerevisiae deletion strains, locus YPL241C, strain CIN2, hits give low values
[12] = S. cerevisiae deletion strains, locus YAL013W, strain DEP1, hits give low values
[13] = S. cerevisiae deletion strains, locus YMR263W, strain SAP30, hits give low values
[14] = S. cerevisiae deletion strains, locus YPL055C, strain LGE1, hits give low values

Measured: normalized growth

COc1cc2c(cc1OC)-c1cc(=Nc3c(C)cc(C)cc3C)n(C)c(=O)n1CC2
inactive: [1] 0.995 | S. cerevisiae deletion strains, locus YCL061C, strain MRC1 (second series), hits give low values 0.998 | [2] 1 | [3] 1.02 | [4] 1.01 | [5] 0.97 | S. cerevisiae deletion strains, locus YMR307W, strain GAS1, hits give low values 0.998 | [6] 0.999 | [7] 0.996 | [8] 1.01 | [9] 1.01 | [10] 1.02 | [11] 0.993

c1cc(C2CCCCC2)ccc1C1CCCCC1
inactive: [12] 1.01 | S. cerevisiae deletion strains, locus YBR229C, strain ROT2, hits give low values 1 | S. cerevisiae deletion strains, locus YCL061C, strain MRC1, hits give low values 0.965 | S. cerevisiae deletion strains, locus YDL101C, strain DUN1, hits give low values 0.968 | S. cerevisiae deletion strains, locus YDR150W, strain NUM1, hits give low values 0.958 | S. cerevisiae deletion strains, locus YEL061C, strain CIN8, hits give low values 1.01 | [4] 0.982 | S. cerevisiae deletion strains, locus YHR030C, strain SLT2, hits give low values 0.878 | S. cerevisiae deletion strains, locus YHR087W, strain rtc3, hits give low values 1.04 | S. cerevisiae deletion strains, locus YJR043C, strain POL32, hits give low values 1 | [5] 1.03 | S. cerevisiae deletion strains, locus YLR039C, strain RIC1, hits give low values 1.05 | S. cerevisiae deletion strains, locus YLR058C, strain SHM2 (second series), hits give low values 1.02 | S. cerevisiae deletion strains, locus YLR085C, strain ARP6, hits give low values 1.04 | S. cerevisiae deletion strains, locus YLR262C, strain YPT6, hits give low values 1.04 | S. cerevisiae deletion strains, locus YML094W, strain GIM5, hits give low values 1.02 | S. cerevisiae deletion strains, locus YMR219W, strain ESC1, hits give low values 1.04 | [13] 1 | [6] 0.983 | S. cerevisiae deletion strains, locus YNL298W, strain CLA4 (second series), hits give low values 0.987 | S. cerevisiae deletion strains, locus YNL322C, strain KRE1, hits give low values 1.01 | S. cerevisiae deletion strains, locus YNR030W, strain Alg12, hits give low values 0.967 | S. cerevisiae deletion strains, locus YOL006C, strain TOP1, hits give low values 0.893 | [14] 1.05 | [11] 1 | S. cerevisiae deletion strains, locus YPR135W, strain CTF4, hits give low values 1.05 | S. cerevisiae strains, strain wild type, hits give low values 0.973

CC(=O)NBr
inactive: [12] 1.02 | [1] 0.995 | [2] 1.01 | [3] 1.01 | [4] 1.01 | [13] 1 | S. cerevisiae deletion strains, locus YNL128W, strain TEP1, hits give low values 1.01 | [7] 1.01 | [8] 0.997 | [9] 1.01 | [10] 1.01 | [14] 0.999
